Experimental findings from PubChem BioAssay (NCATS) are described below.

Molecules are shown by their SMILES. Inconclusive results are not listed. A number with no mark means an inactive call. Active and inactive are the calls of the source. Calls follow the shape of the dose curve; as a rule, active = well fitted curve in the direction sought with a large enough effect; inconclusive = small, poorly fitted or top-dose-only effect, or another doubt; inactive = no such curve, though single readings can be large; an effect the other way counts as inactive or inconclusive.
Potency is read from the fitted curve at half-maximal effect.

The first assay in a line: qHTS of pediatric cancer cell lines to identify multiple opportunities for drug repurposing: Confirmatory screen for TC32 cells (AID 1347118).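 Also: cells exposed to compound for 48 h before the read; nearly all actives have a fitted effect of over 65% in size.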 To be noted: TC32 Ewing sarcoma cells viability qHTS. The procedure, abridged:
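qHTS, TC32, 48 h drug treatment, CellTiter-Glo luminescence as a proxy for metabolically active cells; primary top concentration 46 µM (MIPE 11-pt, NPC 8-pt); confirmatory 11-pt.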
With `COC(=O)Nc1nc2ccc(C(=O)C3CC3)cc2[nH]1`, the Potency is 1.17 µM (active).

On to `Oc1c(Br)cc(Br)c2cccnc12`, for which the Potency is 1.65 µM (active).

Take `CN(C)c1ccc(C(=C2C=CC(=[N+](C)C)C=C2)c2ccccc2)cc1`: the Potency is 0.261 µM (active).

Regarding `COC(=O)c1nc(Cl)c(Cl)nc1N`, the Potency was 2.33 µM (active).

Take `CCOC(=O)c1ccccc1O`: the Potency was 1.47 µM (active).

On to `N=C1N=C(N)c2cc3ccccc3cc21`, for which the Potency was 17 µM (active).

Regarding `Nc1ccc([N+](=O)[O-])cc1O`, the Potency was 7.59 µM (active).

As to `COc1cccc2c1C(=O)c1c(O)c3c(c(O)c1C2=O)C[C@@](O)(C(=O)CO)C[C@@H]3O[C@H]1C[C@H](N)[C@H](O[C@@H]2CCCCO2)[C@H](C)O1`, the Potency is 0.465 µM (active).

In the case of `[O-][n+]1ccccc1SSc1cccc[n+]1[O-]`, the Potency is 1.29 µM (active).

For the compound `CCCSc1ccc2nc(NC(=O)OC)[nH]c2c1`, the Potency was 0.355 µM (active).

Another assay can be described thus: qHTS of pediatric cancer cell lines to identify multiple opportunities for drug repurposing: Confirmatory screen for MG 63 (6-TG R) cells (AID 1347119). Also: nearly all actives have a fitted effect of over 55% in size.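 As to activity change, negative = cytotoxicity: plate controls were DMSO neutral control for no effect and bortezomib for full effect.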 To be noted: MG-63 (6-TG resistant) osteosarcoma viability; series mostly up to 95.5 µM; activity change, negative = cytotoxicity: at the top concentration. A digest of the protocol:
(§1)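 Viability after 48 h compound treatment at 37C, 500-1,000 cells/well, read as ATP luminescence with CellTiter-Glo. Primary screens used 11-point (MIPE, 0.78 nM-46 µM) or 8-point (NPC, 0.59 nM-46 µM) final concentrations; follow-up screens used 11-point dilutions.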
A general note: qHTS replaces the single test concentration by a dilution series.
On to `COC(=O)Nc1nc2ccc(C(=O)C3CC3)cc2[nH]1`, for which the Potency is 1.47 µM (active).

Turning to `Oc1c(Br)cc(Br)c2cccnc12`, the Potency is 16.5 µM (active).

In the case of `CN(C)c1ccc(C(=C2C=CC(=[N+](C)C)C=C2)c2ccccc2)cc1`, the Potency was 0.208 µM (active).

As for `COC(=O)c1nc(Cl)c(Cl)nc1N`, the Potency is 2.93 µM (active).

Take `N=C1N=C(N)c2cc3ccccc3cc21`: the Potency was 19.1 µM (active).

`Nc1ccc([N+](=O)[O-])cc1O`: the “activity change, negative = cytotoxicity” value is -22.2%.

As to `[O-][n+]1ccccc1SSc1cccc[n+]1[O-]`, the “activity change, negative = cytotoxicity” value was 20% [at 29.6 µM].

With `CCCSc1ccc2nc(NC(=O)OC)[nH]c2c1`, the Potency is 1.26 µM (active).

A further assay is described as follows: qHTS of pediatric cancer cell lines to identify multiple opportunities for drug repurposing: Confirmatory screen for control Hh wild type fibroblast cells (AID 1347121). Also: nearly all actives have a fitted effect of over 70% in size.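 As to activity, negative = cytotoxic: plate controls were DMSO for no effect and bortezomib for full effect.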 To be noted: viability qHTS; series mostly up to 45.9 µM; activity, negative = cytotoxic: at the top concentration. A digest of the protocol: as §1
`COC(=O)Nc1nc2ccc(C(=O)C3CC3)cc2[nH]1`: the “activity, negative = cytotoxic” value was -2.53%.

For `CN(C)c1ccc(C(=C2C=CC(=[N+](C)C)C=C2)c2ccccc2)cc1`, the Potency was 737 nM (active).

Take `CCOC(=O)c1ccccc1O`: the “activity, negative = cytotoxic” value is -0.723%.

Take `Nc1ccc([N+](=O)[O-])cc1O`: the “activity, negative = cytotoxic” value was 6.76% [at 95.5 µM].

Turning to `[O-][n+]1ccccc1SSc1cccc[n+]1[O-]`, the “activity, negative = cytotoxic” value is -8.14% [at 29.6 µM].

As for `CCCSc1ccc2nc(NC(=O)OC)[nH]c2c1`, the “activity, negative = cytotoxic” value was -4.6% [at 367 µM].

A further assay can be described thus: qHTS of pediatric cancer cell lines to identify multiple opportunities for drug repurposing: Confirmatory screen for U-2 OS cells (AID 1347122). Also: nearly all actives have a fitted effect of over 65% in size.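 As to activity change, negative = cytotoxicity: plate controls were DMSO for no effect and bortezomib for full effect.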 As to conditions: U-2 OS osteosarcoma cell viability; series mostly up to 45.9 µM; activity change, negative = cytotoxicity: at the top concentration. The procedure, abridged:
as §1
In the case of `Oc1c(Br)cc(Br)c2cccnc12`, the Potency is 14.7 µM (active).

As to `COC(=O)c1nc(Cl)c(Cl)nc1N`, the Potency is 2.61 µM (active).

In the case of `CCOC(=O)c1ccccc1O`, the “activity change, negative = cytotoxicity” value was 9.75%.

As to `Nc1ccc([N+](=O)[O-])cc1O`, the result was inactive.

`CCCSc1ccc2nc(NC(=O)OC)[nH]c2c1`: the Potency is 1 µM (active).

A further assay in a line: qHTS of pediatric cancer cell lines to identify multiple opportunities for drug repurposing: Confirmatory screen for Rh41 cells (AID 1347123).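 Also: 48 h compound exposure; nearly all actives have a fitted effect of over 60% in size.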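 As to activity change, negative = cytotoxic: plate controls were DMSO for no effect and bortezomib for full effect.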 As to conditions: Rh41 rhabdomyosarcoma cells, viability/cytotoxicity qHTS; series mostly up to 97.2 µM; activity change, negative = cytotoxic: at the top concentration. From the text:
(§2) Drug repurposing or repositioning has been offered as a strategy for drug development in oncology programs. This approach has special potential for childhood cancers and other rare or orphan diseases, where the expected return on new drug development has been a disincentive to pharmaceuticals.
(§3) In this project we exploit the poly-pharmacology of drugs to discover new indications via phenotypic screening of a panel of 19 well-characterized cell lines derived from solid tumors seen in children and adolescents. The goal is to identify approved drugs with previously unrecognized anticancer properties that has the potential to reveal new mechanisms and biological processes involved in carcinogenesis or drug resistance. We employed a titration-based paradigm (quantitative high-throughput screening or qHTS), where all compounds were tested at multiple concentrations for their effect on cell viability. Concentration-response curves (CRCs) were derived directly from the primary screen, and both potency and efficacy values were used to identify compounds with robust bioactivity profiles. We screened the NIH Chemical Genomics Center (NCGC) Pharmaceutical Collection (NPC) and Mechanism Interrogation Plate (MIPE) small molecule collections of approved and investigational compounds against these cell lines; and measured metabolically active cells after 48 hours of compound treatment as a proxy for cell viability.
(§4) Assay Submitter: Nathalia J. Martinez, National Center for Advancing Translational Sciences, National Institutes of Health, Rockville, MD, USA; email: natalia.martinez@nih.gov
(§5) [1] Shen, M et al. Quantitative high-throughput phenotypic screening of pediatric cancer cell lines identifies multiple opportunities for drug repurposing. Oncotarget 2017 Dec 19;9(4):4758-4772. PMID 29435139.
(§6) The cells were obtained from University of North Carolina (UNC), Pediatric Preclinical Testing Program (PPT), and Coriell Institute (CI).
(§7) qHTS cell viability assay:
(§8) Cells were assayed in growth media at a density of 500-1,000 cells/well. Five microliters of cells were dispensed into 1,536-well, white, solid-bottom, TC-treated plates (Greiner Bio One) using a multidrop dispenser and incubated at 37 degrees C, 5% CO2, under a humidified atmosphere for 5 hours. Twenty-three nanoliters of compounds and controls (neutral control DMSO or positive control bortezomib at final concentration of 2.3 µM) were subsequently transferred by Kalypsys pintool. For primary screens, the MIPE collection was tested at 11-point dilutions (final concentrations range from 0.78 nM to 46 µM) and the NPC collection at 8-point dilutions (final concentrations range from 0.59 nM to 46 µM). Compounds tested in follow-up screens were assayed at 11-point dilutions. Cells were incubated for 48 hours, followed by addition of 3 µL of CellTiter-Glo (Promega). After a 15 min incubation at room temperature, samples were analyzed for luminescence intensity using a ViewLux High-throughput CCD imager equipped with clear filters.
Take `CN(C)c1ccc(C(=C2C=CC(=[N+](C)C)C=C2)c2ccccc2)cc1`: the Potency was 0.414 µM (active).

Turning to `COC(=O)c1nc(Cl)c(Cl)nc1N`, the Potency is 1.31 µM (active).

For `CCOC(=O)c1ccccc1O`, the “activity change, negative = cytotoxic” value was -1.24% [at 45.9 µM].

For the compound `N=C1N=C(N)c2cc3ccccc3cc21`, the Potency was 30.2 µM (active).

As to `Nc1ccc([N+](=O)[O-])cc1O`, the “activity change, negative = cytotoxic” value was -18.5%.

In the case of `COc1cccc2c1C(=O)c1c(O)c3c(c(O)c1C2=O)C[C@@](O)(C(=O)CO)C[C@@H]3O[C@H]1C[C@H](N)[C@H](O[C@@H]2CCCCO2)[C@H](C)O1`, the Potency was 2.93 µM (active).

Consider `CCCSc1ccc2nc(NC(=O)OC)[nH]c2c1`, for which the Potency is 1.12 µM (active).

The nature of another assay: qHTS of pediatric cancer cell lines to identify multiple opportunities for drug repurposing: Confirmatory screen for RD cells (AID 1347124).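 Also: cells exposed to compound for 48 h before viability readout; nearly all actives have a fitted effect of over 65% in size.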 As to activity change, negative = cytotoxic: % is scaled to controls: 0 for no effect and ±100 for the full control effect. As to conditions: RD rhabdomyosarcoma cell viability; series mostly up to 97.2 µM; activity change, negative = cytotoxic: at the top concentration.
Source text: as §2, §3, §4, §5, §6, §7, §8
`COC(=O)Nc1nc2ccc(C(=O)C3CC3)cc2[nH]1`: the Potency was 2.33 µM (active).

As to `CN(C)c1ccc(C(=C2C=CC(=[N+](C)C)C=C2)c2ccccc2)cc1`, the Potency is 1.31 µM (active).

`COC(=O)c1nc(Cl)c(Cl)nc1N`: the Potency was 2.61 µM (active).

For the compound `N=C1N=C(N)c2cc3ccccc3cc21`, the “activity change, negative = cytotoxic” value is 7.33%.

Consider `[O-][n+]1ccccc1SSc1cccc[n+]1[O-]`, for which the “activity change, negative = cytotoxic” value was -95% [at 29.5 µM].

`CCCSc1ccc2nc(NC(=O)OC)[nH]c2c1`: the Potency was 2.51 µM (active).
